Molecules are shown by their SMILES. The source made the active and inactive calls.

System in one assay: not listed separately
In words: CREB reporter modulators under forskolin, primary screen, cell-based, PC12, CRE-LacZ reporter, forskolin-stimulated (AID 1146).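 Note: PC12 cells with 6xCRE LacZ reporter stimulated by forskolin 10 µM; beta-galactosidase reporter signal reflecting CREB driven transcription.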 The following applies: luminescence, 4.5 h, higher = more signal, called active from +8 up or from −8 down.
As for `[N-]=[N+]=Nc1ccccc1C[C@@]1(C(N)=O)N=C(c2ccc(OCCCO)cc2)O[C@@H]1c1ccccc1N=[N+]=[N-]`, the z-score was -1.89 (inactive).

Turning to `O=C(NCc1ccc(F)cc1)[C@H]1C[C@H]2C(=O)NCC(=O)N2[C@H]1c1ccc(O)cc1`, the z-score was -0.0067 (inactive).

Regarding `C=CCNC(=O)[C@@H]1[C@H]2C(=O)O[C@H](c3ccccc3)[C@H](c3ccccc3)N2[C@H](c2ccccc2OCCO)[C@@]12C(=O)Nc1ccc(C#CCCO)cc12`, the z-score is -1.17 (inactive).

Regarding `CCOC(=O)C[C@H]1[C@H](OC(=O)Cc2ccc3c(c2)OCO3)[C@@H](NC(=O)C2CCCCC2)c2cc(OCCCO)ccc2N1C(=O)c1ccccc1`, the z-score is -1.27 (inactive).

`COc1ccc([Si](C)(C)[C@@H]2[C@@H](CCO)O[C@]3(C(=O)N(Cc4ccccc4)c4ccc(N5CCOC5=O)cc43)[C@H]2C)cc1`: the z-score was -0.205 (inactive).

As to `C=C(/C(=C/C[C@H](OC(C)=O)c1ccc(CO)o1)c1cnc2ccccc2c1)C(C)C`, the z-score was 0.647 (inactive).

With `CCCCCCCCCCC(O)C1C=CC2C(=O)N(c3ccccc3)C(=O)C2N1Nc1ccc(C#N)cc1` (configuration not stated), the z-score was 0.407 (inactive).

In the next assay the target is Streptavidin (Streptomyces avidinii) (UniProt P22629). Briefly: streptavidin binders on small-molecule microarray, primary screen, artefact control for SMM compound annotation, biophysical, 635/667 nm fluorescence (AID 1147).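 Note: signal reflects streptavidin binding to arrayed compounds as a control protein.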 The following applies: streptavidin binding, higher = more signal.
Streptavidin (Streptomyces avidinii), sequence (P22629 whole entry, looked up): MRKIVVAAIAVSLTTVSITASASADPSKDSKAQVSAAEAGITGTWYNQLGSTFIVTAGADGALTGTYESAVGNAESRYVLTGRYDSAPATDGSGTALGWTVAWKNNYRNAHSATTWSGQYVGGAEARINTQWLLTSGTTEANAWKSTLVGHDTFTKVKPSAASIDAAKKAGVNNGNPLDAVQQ
Molecule `COc1cc2c(cc1O)C(c1cccs1)N(Cc1cc3c(cc1Br)OCO3)CC2` (configuration not stated) showed a composite z-score of 2.07.

`CCC#CCN(Cc1ccccc1Br)[C@H](/C=C/C1CC1)[C@@H](O)Cc1ccccc1` showed a composite z-score of -0.529.

In turn, `COC(=O)[C@@]1(Cc2ccccc2)[C@H]2c3cc(C(=O)N4CCCC4)n(CCc4ccccn4)c3C[C@H]2CN1C(=O)c1ccccc1` came in with a composite z-score of 1.94.

Molecule `CCCCC(CC)C(O)C1C=CC2C(=O)N(c3ccccc3)C(=O)C2N1Nc1ccccc1F` (configuration not stated) gave a composite z-score of 0.0844.

For the molecule `[N-]=[N+]=Nc1ccccc1[C@@H]1OC(c2ccc(OCCCO)cc2)=N[C@]1(Cc1ccccc1)C(=O)N1CCCCC1`, the composite z-score was 1.38.

`CC1CC/C=C\[C@H]2OC34C=CCN(C(C)C)C(=O)[C@H]3N(CCO)C(=O)[C@@H]4C2C(=O)O1` (some centres not stated) registered a composite z-score of -1.14.

Take `CCOC(=O)C1=C[C@@H](C(C)(C)C)N(S(=O)(=O)c2ccc(C)cc2)[C@H]1c1cccc2ccccc12`: the composite z-score is 0.823.

`CC(C)[Si]1(C(C)C)OCc2cc(-c3ccc(-c4ccc(Cl)c(Cl)c4)o3)nc(-c3ccccc3)c21` gave a composite z-score of -0.832.

For `CCCCCCc1nc(Cc2cc(OC)c(OC)c(OC)c2)cc2c1[Si](C(C)C)(C(C)C)OC2`, the composite z-score was determined as 0.0761.

For the molecule `C=CC[C@@H](OC(=O)Nc1ccc(SC)cc1)c1ccc(O)c(F)c1`, the composite z-score was -0.192.

In turn, `Cc1ccc(NN2C(C(O)c3c(F)cccc3Cl)C=CC3C(=O)N(C4CCCCC4)C(=O)C32)cc1` (configuration not stated) had a composite z-score of 1.75.

The molecule `COc1ccc([Si](C)(C)[C@@H]2[C@@H](CC(=O)N(CCO)Cc3ccccc3)O[C@]3(C(=O)N(Cc4cccc(N5CCCCC5=O)c4)c4ccccc43)[C@H]2C)cc1` showed a composite z-score of -0.402.

For the molecule `NC(=O)[C@H]1[C@@H]2C(=O)O[C@@H](c3ccccc3)[C@@H](c3ccccc3)N2[C@@H](c2ccc(OCCO)cc2)[C@]12C(=O)Nc1ccc(C#CCCO)cc12`, the composite z-score turned out to be 0.617.

Molecule `COc1cc(C(O)C2C=CC3C(=O)N(C)C(=O)C3N2Nc2ccccc2)cc(OC)c1OC` (configuration not stated) had a composite z-score of 1.06.

Molecule `C#Cc1cc2ccccc2oc1=O` showed a composite z-score of -1.47.

In turn, `CC(=O)NCCCC[C@@H]1NC(=O)[C@@H]2C[C@H](C(=O)NCCCCCN)[C@H](c3cccc(OCCO)c3)N2C1=O` showed a composite z-score of 1.37.

`COc1ccc(CCNC(=O)[C@@]2(c3ccc([N+](=O)[O-])cc3)CC(=O)N(C3CCCCC3)[C@@H]2c2ccc(CO)cc2)cc1` came in with a composite z-score of 0.0841.

In turn, `NCCCCCNC(=O)[C@@H]1C[C@@H]2C(=O)N[C@@H](CCCCN)C(=O)N2[C@@H]1c1ccc(O)cc1` returned a composite z-score of 0.811.

As for `NCCCCCNC(=O)[C@H]1C[C@H]2C(=O)N3CCC[C@H]3C(=O)N2[C@H]1c1cccc(OCCO)c1`, the composite z-score was found to be 0.812.

As to `COCCOC(=O)N1C(=O)[C@@]2(c3cc(C#CCCO)ccc31)[C@H](c1ccc(OCCO)cc1)N1[C@H](c3ccccc3)[C@H](c3ccccc3)OC(=O)[C@H]1[C@@H]2C(=O)Nc1nc2ccccc2s1`, the composite z-score is 1.13.

The molecule `COC(=O)C1=CC(CCCO)=CC(c2cccs2)N(C)C=C1C(=O)OC` (configuration not stated) gave a composite z-score of 0.0877.

For the molecule `COCCOC(=O)N1C(=O)[C@@]2(c3cc(C#CC4(O)CCCCCC4)ccc31)[C@H](c1ccc(O)cc1)N1[C@H](c3ccccc3)[C@H](c3ccccc3)OC(=O)[C@H]1[C@@H]2C(=O)N1CCN(c2ncccn2)CC1`, the composite z-score came to 1.33.

The molecule `COc1ccc([Si](C)(C)[C@@H]2[C@@H](CCO)O[C@]3(C(=O)N(Cc4cccc(NC(=O)[C@H](C)O)c4)c4ccccc43)[C@H]2C)cc1` had a composite z-score of 0.887.

In turn, `Cc1ccc(S[C@]2(C(=O)O)CC(=O)N(C3CCCCC3)[C@@H]2c2ccc(CO)cc2I)cc1` registered a composite z-score of 1.43.

Turning to `O=C1C[C@]2(c3ccc([N+](=O)[O-])cc3)C(=O)N(C3CC3)c3cc(CO)ccc3[C@H]2N1CC12CC3CC(CC(C3)C1)C2`, the composite z-score is -0.368.

Take `COCCCNC(=O)[C@@]1(Sc2ccc(C)cc2)CC(=O)N(C2Cc3ccccc3C2)[C@@H]1c1ccc(CO)cc1`: the composite z-score was -1.17.

`O=C1OCCC=C[C@H]2OC34C=CCN(c5ccc6ccccc6c5)C(=O)[C@H]3N(CCCO)C(=O)[C@@H]4C12` (some centres not stated): the composite z-score is -1.16.

The molecule `COC(=O)[C@@]1(Cc2ccc(F)cc2)[C@H]2c3cc(C(=O)N(C)C)n(CCc4ccc(OC)c(Br)c4)c3C[C@H]2CN1C(=O)c1ccccc1` gave a composite z-score of 0.221.

Turning to `[N-]=[N+]=Nc1ccccc1C[C@@]1(C(N)=O)N=C(c2ccc(OCCCO)cc2)O[C@@H]1c1ccccc1N=[N+]=[N-]`, the composite z-score was found to be 0.823.

Take `O=C(NCc1ccc(F)cc1)[C@H]1C[C@H]2C(=O)NCC(=O)N2[C@H]1c1ccc(O)cc1`: the composite z-score was -0.311.

`C=CCNC(=O)[C@@H]1[C@H]2C(=O)O[C@H](c3ccccc3)[C@H](c3ccccc3)N2[C@H](c2ccccc2OCCO)[C@@]12C(=O)Nc1ccc(C#CCCO)cc12` had a composite z-score of -0.158.

With `CCOC(=O)C[C@H]1[C@H](OC(=O)Cc2ccc3c(c2)OCO3)[C@@H](NC(=O)C2CCCCC2)c2cc(OCCCO)ccc2N1C(=O)c1ccccc1`, the composite z-score came to 0.584.

`COc1ccc([Si](C)(C)[C@@H]2[C@@H](CCO)O[C@]3(C(=O)N(Cc4ccccc4)c4ccc(N5CCOC5=O)cc43)[C@H]2C)cc1` displayed a composite z-score of 0.242.

As for `C=C(/C(=C/C[C@H](OC(C)=O)c1ccc(CO)o1)c1cnc2ccccc2c1)C(C)C`, the composite z-score came to 1.44.

In turn, `CCCCCCCCCCC(O)C1C=CC2C(=O)N(c3ccccc3)C(=O)C2N1Nc1ccc(C#N)cc1` (configuration not stated) showed a composite z-score of 1.66.

The record behind these values is PubChem BioAssay.
